# Columns and labels:
# Settings in all cases: concentration: 1 μM, replicates: in singlicate; n = 1
# [1] = system: T1, HASPIN
# T1 construct: gene GSG2
# [2] = system: HCK
# [3] = system: HIPK1
# [4] = system: HIPK2
# [5] = system: HIPK3
# [6] = system: HIPK4
# [7] = system: HPK1
# [8] = system: HUNK
# [9] = system: ICK
# [10] = system: IGF1R
# [11] = system: T2, IKK-alpha
# T2 construct: gene CHUK
# [12] = system: T3, IKK-beta
# T3 construct: gene IKBKB
# [13] = system: T4, IKK-epsilon
# T4 construct: gene IKBKE
# [14] = system: INSRR
# [15] = system: INSR
# [16] = system: IRAK1
# [17] = system: IRAK3
# [18] = system: IRAK4
# [19] = system: ITK
# [20] = system: JAK1(JH1domain-catalytic)
# 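Note: KINOMEscan kinase panel screen.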
smiles,measurement,setting,value
CN(C)Cc1ccc(-c2ccc3c(Nc4ccc(Oc5ccccn5)cc4)ccnc3c2)o1 [GW567148],%Inh,[1],26%
same,%Inh,[2],93.8%
same,%Inh,[3],0%
same,%Inh,[4],0%
same,%Inh,[5],1%
same,%Inh,[6],0%
same,%Inh,[7],0%
same,%Inh,[8],0%
same,%Inh,[9],0%
same,%Inh,[10],0%
same,%Inh,[11],27%
same,%Inh,[12],7%
same,%Inh,[13],27%
same,%Inh,[14],0%
same,%Inh,[15],6%
same,%Inh,[16],21%
same,%Inh,[17],22%
same,%Inh,[18],0%
same,%Inh,[19],15%
same,%Inh,[20],0%
Cc1cccc(NC(=O)Nc2ccc(Oc3ncnc4ccn(C)c34)cc2)c1,%Inh,[1],0%
same,%Inh,[2],25%
same,%Inh,[3],24%
same,%Inh,[4],0%
same,%Inh,[5],0%
same,%Inh,[6],52%
same,%Inh,[7],31%
same,%Inh,[8],4%
same,%Inh,[9],0%
same,%Inh,[10],0%
same,%Inh,[11],27%
same,%Inh,[12],8%
same,%Inh,[13],0%
same,%Inh,[14],0%
same,%Inh,[15],0%
same,%Inh,[16],0%
same,%Inh,[17],0%
same,%Inh,[18],0%
same,%Inh,[19],0%
same,%Inh,[20],0%
O=C(Nc1cccc(-c2nn3ccccc3c2-c2ccnc(Nc3cccc(C(F)(F)F)c3)n2)c1)c1c(F)cccc1F [GSK292658],%Inh,[1],0%
same,%Inh,[2],96.9%
same,%Inh,[3],0%
same,%Inh,[4],0%
same,%Inh,[5],0%
same,%Inh,[6],0%
same,%Inh,[7],21%
same,%Inh,[8],0%
same,%Inh,[9],0%
same,%Inh,[10],0%
same,%Inh,[11],0%
same,%Inh,[12],3%
same,%Inh,[13],1%
same,%Inh,[14],12%
same,%Inh,[15],16%
same,%Inh,[16],0%
same,%Inh,[17],0%
same,%Inh,[18],12%
same,%Inh,[19],6%
same,%Inh,[20],0%
O=C(Nc1cccc(-c2nn3ncccc3c2-c2ccnc(Nc3ccccc3)n2)c1)c1c(F)cccc1F [GSK198271],%Inh,[1],0%
same,%Inh,[2],99.3%
same,%Inh,[3],0%
same,%Inh,[4],0%
same,%Inh,[5],9%
same,%Inh,[6],28%
same,%Inh,[7],43%
same,%Inh,[8],3%
same,%Inh,[9],0%
same,%Inh,[10],24%
same,%Inh,[11],0%
same,%Inh,[12],0%
same,%Inh,[13],0%
same,%Inh,[14],0%
same,%Inh,[15],28%
same,%Inh,[16],0%
same,%Inh,[17],0%
same,%Inh,[18],11%
same,%Inh,[19],12%
same,%Inh,[20],5%
Cc1ccc(S(=O)(=O)Nc2ccc(Nc3nccc(Nc4cccc5[nH]ncc45)n3)cc2)cc1 [GSK581271],%Inh,[1],0%
same,%Inh,[2],0%
same,%Inh,[3],0%
same,%Inh,[4],0%
same,%Inh,[5],1%
same,%Inh,[6],0%
same,%Inh,[7],23%
same,%Inh,[8],2%
same,%Inh,[9],0%
same,%Inh,[10],10%
same,%Inh,[11],10%
same,%Inh,[12],3%
same,%Inh,[13],0%
same,%Inh,[14],0%
same,%Inh,[15],0%
same,%Inh,[16],29%
same,%Inh,[17],62%
same,%Inh,[18],43%
same,%Inh,[19],29%
same,%Inh,[20],44%
COc1cccc(NC(=O)NC2CCN(c3ccnc(Nc4cc(OC)c(OC)c(OC)c4)n3)C2)c1 (stereo not shown) [GSK1379763],%Inh,[1],0%
same,%Inh,[2],0%
same,%Inh,[3],0%
same,%Inh,[4],0%
same,%Inh,[5],85%
same,%Inh,[6],0%
same,%Inh,[7],76%
same,%Inh,[8],0%
same,%Inh,[9],18%
same,%Inh,[10],0%
same,%Inh,[11],0%
same,%Inh,[12],6%
same,%Inh,[13],12%
same,%Inh,[14],0%
same,%Inh,[15],0%
same,%Inh,[16],73%
same,%Inh,[17],86%
same,%Inh,[18],27%
same,%Inh,[19],25%
same,%Inh,[20],0%
Cl.NC(=O)c1cccc(Nc2nccc(Nc3ccc(Oc4c(Cl)cccc4Cl)c(Cl)c3)n2)c1 [GW659009],%Inh,[1],0%
same,%Inh,[2],77%
same,%Inh,[3],0%
same,%Inh,[4],11%
same,%Inh,[5],2%
same,%Inh,[6],4%
same,%Inh,[7],0%
same,%Inh,[8],0%
same,%Inh,[9],0%
same,%Inh,[10],0%
same,%Inh,[11],0%
same,%Inh,[12],0%
same,%Inh,[13],0%
same,%Inh,[14],0%
same,%Inh,[15],0%
same,%Inh,[16],0%
same,%Inh,[17],90%
same,%Inh,[18],0%
same,%Inh,[19],98.7%
same,%Inh,[20],9%
COc1ccc(Nc2nccc(N3CCC(NC(=O)Nc4cccc(OC)c4)C3)n2)cc1 (stereo not shown) [GSK1379742],%Inh,[1],10%
same,%Inh,[2],0%
same,%Inh,[3],0%
same,%Inh,[4],28%
same,%Inh,[5],19%
same,%Inh,[6],0%
same,%Inh,[7],56%
same,%Inh,[8],24%
same,%Inh,[9],0%
same,%Inh,[10],0%
same,%Inh,[11],24%
same,%Inh,[12],19%
same,%Inh,[13],0%
same,%Inh,[14],0%
same,%Inh,[15],0%
same,%Inh,[16],0%
same,%Inh,[17],15%
same,%Inh,[18],6%
same,%Inh,[19],11%
same,%Inh,[20],12%
CN1CCN(Cc2cccc(-c3ccc4c(Nc5ccc(Oc6ccccc6)cc5)ccnc4c3)c2)CC1 [GW578342],%Inh,[1],17%
same,%Inh,[2],95.1%
same,%Inh,[3],0%
same,%Inh,[4],2%
same,%Inh,[5],0%
same,%Inh,[6],0%
same,%Inh,[7],25%
same,%Inh,[8],11%
same,%Inh,[9],0%
same,%Inh,[10],5%
same,%Inh,[11],5%
same,%Inh,[12],0%
same,%Inh,[13],12%
same,%Inh,[14],6%
same,%Inh,[15],0%
same,%Inh,[16],13%
same,%Inh,[17],0%
same,%Inh,[18],0%
same,%Inh,[19],9%
same,%Inh,[20],21%
CC(C)(C)c1ccc2nccc(Nc3cccc(O)c3)c2c1 [GW856795],%Inh,[1],27%
same,%Inh,[2],60%
same,%Inh,[3],18%
same,%Inh,[4],50%
same,%Inh,[5],0%
same,%Inh,[6],0%
same,%Inh,[7],37%
same,%Inh,[8],0%
same,%Inh,[9],24%
same,%Inh,[10],0%
same,%Inh,[11],31%
same,%Inh,[12],0%
same,%Inh,[13],0%
same,%Inh,[14],0%
same,%Inh,[15],0%
same,%Inh,[16],0%
same,%Inh,[17],0%
same,%Inh,[18],0%
same,%Inh,[19],19%
same,%Inh,[20],0%
Cc1cccc(Nc2nc(N[C@H]3CCNC3)ncc2C(N)=O)c1.Cl [GSK2197149],%Inh,[1],54%
same,%Inh,[2],82%
same,%Inh,[3],21%
same,%Inh,[4],8%
same,%Inh,[5],30%
same,%Inh,[6],0%
same,%Inh,[7],88%
same,%Inh,[8],0%
same,%Inh,[9],0%
same,%Inh,[10],2%
same,%Inh,[11],35%
same,%Inh,[12],12%
same,%Inh,[13],13%
same,%Inh,[14],0%
same,%Inh,[15],16%
same,%Inh,[16],21%
same,%Inh,[17],1%
same,%Inh,[18],76%
same,%Inh,[19],21%
same,%Inh,[20],0%
Oc1cc(Nc2ccnc3cc(I)ccc23)ccc1F [GW552771],%Inh,[1],28%
same,%Inh,[2],76%
same,%Inh,[3],42%
same,%Inh,[4],59%
same,%Inh,[5],20%
same,%Inh,[6],10%
same,%Inh,[7],37%
same,%Inh,[8],2%
same,%Inh,[9],0%
same,%Inh,[10],0%
same,%Inh,[11],31%
same,%Inh,[12],19%
same,%Inh,[13],0%
same,%Inh,[14],0%
same,%Inh,[15],0%
same,%Inh,[16],50%
same,%Inh,[17],25%
same,%Inh,[18],11%
same,%Inh,[19],0%
same,%Inh,[20],4%
COc1cc(Nc2nccc(N3CCC(NC(=O)c4cc5ccccc5s4)C3)n2)cc(OC)c1OC (stereo not shown) [GSK1379760],%Inh,[1],19%
same,%Inh,[2],0%
same,%Inh,[3],9%
same,%Inh,[4],0%
same,%Inh,[5],0%
same,%Inh,[6],9%
same,%Inh,[7],90%
same,%Inh,[8],0%
same,%Inh,[9],0%
same,%Inh,[10],13%
same,%Inh,[11],0%
same,%Inh,[12],0%
same,%Inh,[13],6%
same,%Inh,[14],4%
same,%Inh,[15],5%
same,%Inh,[16],18%
same,%Inh,[17],85%
same,%Inh,[18],4%
same,%Inh,[19],5%
same,%Inh,[20],8%
COc1cccc(-c2ccc3c(NC(=O)C4CC4)n[nH]c3n2)c1 [SB-710903],%Inh,[1],32%
same,%Inh,[2],0%
same,%Inh,[3],0%
same,%Inh,[4],0%
same,%Inh,[5],41%
same,%Inh,[6],10%
same,%Inh,[7],41%
same,%Inh,[8],1%
same,%Inh,[9],23%
same,%Inh,[10],17%
same,%Inh,[11],50%
same,%Inh,[12],26%
same,%Inh,[13],52%
same,%Inh,[14],0%
same,%Inh,[15],0%
same,%Inh,[16],57%
same,%Inh,[17],0%
same,%Inh,[18],27%
same,%Inh,[19],6%
same,%Inh,[20],9%
CC(C)c1nc(-c2cccc(NS(=O)(=O)c3c(F)cccc3F)c2F)c(-c2ccnc(Nc3ccc(N4CCOCC4)nc3)n2)s1 [GSK2008607],%Inh,[1],0%
same,%Inh,[2],99.5%
same,%Inh,[3],91.1%
same,%Inh,[4],92.3%
same,%Inh,[5],94.5%
same,%Inh,[6],94.7%
same,%Inh,[7],88%
same,%Inh,[8],0%
same,%Inh,[9],77%
same,%Inh,[10],8%
same,%Inh,[11],0%
same,%Inh,[12],4%
same,%Inh,[13],85%
same,%Inh,[14],4%
same,%Inh,[15],4%
same,%Inh,[16],17%
same,%Inh,[17],16%
same,%Inh,[18],10%
same,%Inh,[19],97.4%
same,%Inh,[20],1%
COc1ccc(CNC(=O)NC2CCN(c3ccnc(Nc4ccc(F)cc4)n3)CC2)cc1 [GSK1379788],%Inh,[1],6%
same,%Inh,[2],0%
same,%Inh,[3],0%
same,%Inh,[4],0%
same,%Inh,[5],9%
same,%Inh,[6],0%
same,%Inh,[7],37%
same,%Inh,[8],14%
same,%Inh,[9],0%
same,%Inh,[10],0%
same,%Inh,[11],1%
same,%Inh,[12],0%
same,%Inh,[13],11%
same,%Inh,[14],0%
same,%Inh,[15],0%
same,%Inh,[16],17%
same,%Inh,[17],24%
same,%Inh,[18],0%
same,%Inh,[19],0%
same,%Inh,[20],11%
Nc1ncc(-c2cccnc2)c2scc(-c3ccc4c(c3)CCN4C(=O)Cc3ccccc3)c12 [GSK683281],%Inh,[1],0%
same,%Inh,[2],25%
same,%Inh,[3],20%
same,%Inh,[4],0%
same,%Inh,[5],35%
same,%Inh,[6],0%
same,%Inh,[7],63%
same,%Inh,[8],34%
same,%Inh,[9],8%
same,%Inh,[10],0%
same,%Inh,[11],0%
same,%Inh,[12],11%
same,%Inh,[13],46%
same,%Inh,[14],0%
same,%Inh,[15],0%
same,%Inh,[16],10%
same,%Inh,[17],17%
same,%Inh,[18],5%
same,%Inh,[19],18%
same,%Inh,[20],19%

# Reference: publication PMC5540273 (PLoS ONE, 2017)
